The results in this text go back to the supplement of paper PMC8866396.

The test system of one assay is IL-6-GFP PC-9GR. As to the kind of experiment: cell viability (CCK-8 OD) relative to DMSO control (fraction of control); higher = more viable cells. To be noted: compound concentration: 10 uM; treatment time: 48 h. The method in brief: (§1)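 In 96-well plates, 3000 cells/well of PC-9 or PC-9GR lung cancer cells with lentiviral IL-6-GFP overexpression received each compound of a purchased 510-compound library at a final 10 μM for 48 h. Viability, measured by CCK-8 absorbance, is each well's optical density relative to the vehicle control well. Data come from two independent replicates.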

The subject of another assay is IL-6-GFP PC-9. The description is as above. To be noted: compound concentration: 10 uM; treatment time: 48 h. The method in brief:
as §1

± gives the standard deviation of the averaged measurements.

Consider `N#Cc1cc(NC(=O)C(=O)O)c(Cl)c(NC(=O)C(=O)O)c1.NC(CO)(CO)CO.NC(CO)(CO)CO` [Lodoxamide Tromethamine], for which the cell viability in the assay with IL-6-GFP PC-9GR was found to be 1.14 ± 0.25; in the assay with IL-6-GFP PC-9, 1.09 ± 0.083.

With `CN(C)C/C=C/C(=O)Nc1cc2c(Nc3ccc(F)c(Cl)c3)ncnc2cc1OC1CCOC1` (stereo unspecified) [Afatinib (BIBW2992)], the cell viability with IL-6-GFP PC-9GR is 0.542 ± 0.058; with IL-6-GFP PC-9, 0.294 ± 0.038.

For the compound `OCC1OC(c2ccc(F)c(Cc3cc4ccccc4s3)c2)C(O)C(O)C1O` (stereo unspecified) [Ipragliflozin (ASP1941)], the results for the cell viability in the assay with IL-6-GFP PC-9GR and with IL-6-GFP PC-9 were 0.779 ± 0.068 and 1.06 ± 0.12, respectively.

On to `COc1cc(C2c3cc4c(cc3C(OC3OC5COC(c6cccs6)OC5C(O)C3O)C3COC(=O)C23)OCO4)cc(OC)c1O` (stereo unspecified) [Teniposide], for which the values for the cell viability in the assay with IL-6-GFP PC-9GR and in the assay on IL-6-GFP PC-9 were 0.0642 ± 0.047 and 0.121 ± 0.035, respectively.

Take `O=S1(=O)CCN(CN2CCS(=O)(=O)NC2)CN1` [Taurolidine]: the cell viability with IL-6-GFP PC-9GR was determined as 1.22 ± 0.27; with IL-6-GFP PC-9, 1.234 ± 0.011.

Take `Cl.N=C1CCCN1Cc1[nH]c(=O)[nH]c(=O)c1Cl.O=c1[nH]c(=O)n(C2CC(O)C(CO)O2)cc1C(F)(F)F.O=c1[nH]c(=O)n(C2CC(O)C(CO)O2)cc1C(F)(F)F` (stereo unspecified): the cell viability in the assay with IL-6-GFP PC-9GR was determined as 0.556 ± 0.067; with IL-6-GFP PC-9, 0.812 ± 0.28.

As to `CC(CN1c2ccccc2Sc2ccccc21)N(C)C.Cl` (stereo unspecified) [Promethazine HCl], the cell viability came out at 0.929 ± 0.013 in the assay on IL-6-GFP PC-9GR and 1.05 ± 0.051 with IL-6-GFP PC-9.

`O=C(O)CCCN1CCC(OC(c2ccc(Cl)cc2)c2ccccn2)CC1.O=S(=O)(O)c1ccccc1` (stereo unspecified) [Bepotastine Besilate]: the cell viability in the assay with IL-6-GFP PC-9GR was 0.9937 ± 0.0023; in the assay with IL-6-GFP PC-9, 0.84 ± 0.015.

For the compound `NC(=O)NO` [Hydroxyurea], the cell viability stood at 1.32 ± 0.077 with IL-6-GFP PC-9GR and 0.839 ± 0.1 with IL-6-GFP PC-9.

Consider `CN1CCC(=C2c3ccccc3C=Cc3ccccc32)CC1.Cl` [Cyproheptadine hydrochloride], for which the cell viability in the assay with IL-6-GFP PC-9GR stood at 0.784 ± 0.082; in the assay on IL-6-GFP PC-9, 1.07 ± 0.17.

For `Cl.Cl.Cl.Cl.Cl.Cl.Cl.Cl.c1cc(CN2CCCNCCNCCCNCC2)ccc1CN1CCCNCCNCCCNCC1` [Plerixafor 8HCl (AMD3100 8HCl)], the figures for the cell viability with IL-6-GFP PC-9GR and in the assay with IL-6-GFP PC-9 were 1.04 ± 0.12 and 1.13 ± 0.1, respectively.

With `COC1OC2OC3(C)CCC4C(C)CCC(C1C)C24OO3` (stereo unspecified) [Artemether], the cell viability came out at 1.29 ± 0.17 in the assay with IL-6-GFP PC-9GR and 1.29 ± 0.052 with IL-6-GFP PC-9.

On to `COC(=O)C(Cc1ccccc1)NC(=O)C(N)CC(=O)O` (stereo unspecified) [Aspartame], for which the cell viability in the assay with IL-6-GFP PC-9GR came out at 1.08 ± 0.091; in the assay with IL-6-GFP PC-9, 0.819 ± 0.06.

Consider `CCOc1ccccc1OCCNC(C)Cc1ccc(OC)c(S(N)(=O)=O)c1` (stereo unspecified) [Tamsulosin], for which the cell viability worked out at 1.37 ± 0.042 with IL-6-GFP PC-9GR and 1.316 ± 0.0058 with IL-6-GFP PC-9.

Regarding `CCN(CC)CCNC(=O)c1c(C)[nH]c(/C=C2\C(=O)Nc3ccc(F)cc32)c1C` [Sunitinib], the results for the cell viability in the assay with IL-6-GFP PC-9GR and in the assay on IL-6-GFP PC-9 were 0.573 ± 0.2 and 0.911 ± 0.27, respectively.

Take `COC(=O)NC(C(=O)N1CCCC1c1ncc(-c2ccc(-c3ccc(-c4cnc(C5CCCN5C(=O)C(NC(=O)OC)C(C)C)[nH]4)cc3)cc2)[nH]1)C(C)C` (stereo unspecified): the cell viability in the assay on IL-6-GFP PC-9GR worked out at 1.41 ± 0.14; with IL-6-GFP PC-9, 1.18 ± 0.11.

For the compound `CCC(C)C(=O)OC1CC(C)C=C2C=CC(C)C(CCC3CC(O)CC(=O)O3)C21` (stereo unspecified) [Lovastatin], the cell viability in the assay with IL-6-GFP PC-9GR was 1.23 ± 0.028; in the assay on IL-6-GFP PC-9, 0.619 ± 0.019.

`COc1ccc2cc1Oc1ccc(cc1)CC1c3cc(c(OC)cc3CCN1C)Oc1c(OC)c(OC)cc3c1C(C2)N(C)CC3` (stereo unspecified) [Tetrandrine]: the cell viability amounted to 1.15 ± 0.36 with IL-6-GFP PC-9GR and 1.3 ± 0.043 with IL-6-GFP PC-9.

Regarding `CNC(=O)C(NC(=O)C(CC(C)C)C(O)C(=O)NO)C(C)(C)C` (stereo unspecified) [Marimastat (BB-2516)], the cell viability amounted to 0.915 ± 0.038 in the assay on IL-6-GFP PC-9GR and 1.14 ± 0.19 in the assay on IL-6-GFP PC-9.

Consider `C=CC(=O)Nc1cc(Nc2nccc(-c3cn(C)c4ccccc34)n2)c(OC)cc1N(C)CCN(C)C` [Osimertinib (AZD9291)], for which the cell viability turned out to be 0.225 ± 0.073 with IL-6-GFP PC-9GR and 0.372 ± 0.059 with IL-6-GFP PC-9.

As for `O=c1[nH]c(=O)n(C2CC(O)C(CO)O2)cc1F` (stereo unspecified) [Floxuridine], the cell viability was found to be 0.681 ± 0.02 in the assay on IL-6-GFP PC-9GR and 0.808 ± 0.25 with IL-6-GFP PC-9.

For `Cl.O=C1NCC2(CCN(CCc3ccccc3)CC2)O1` [Fenspiride HCl], the cell viability amounted to 1.02 ± 0.044 with IL-6-GFP PC-9GR and 1.24 ± 0.015 with IL-6-GFP PC-9.

Consider `CC1(C(=O)O)CCC2(C)CCC3(C)C(=CC(=O)C4C5(C)CCC(OC6OC(C(=O)O)C(O)C(O)C6OC6OC(C(=O)O)C(O)C(O)C6O)C(C)(C)C5CCC43C)C2C1.N.N` (stereo unspecified) [Diammonium Glycyrrhizinate], for which the cell viability in the assay on IL-6-GFP PC-9GR was determined as 1.11 ± 0.22; with IL-6-GFP PC-9 it was 1.19 ± 0.07.

As to `COc1c2ccoc2cc2oc(=O)ccc12` [Bergapten], the cell viability in the assay on IL-6-GFP PC-9GR turned out to be 0.902 ± 0.041; in the assay with IL-6-GFP PC-9, 0.8378 ± 0.0073.

Regarding `CNC(=O)c1ccc(N2C(=S)N(c3cnc(C#N)c(C(F)(F)F)c3)C(=O)C23CCC3)cc1F`, the cell viability in the assay with IL-6-GFP PC-9GR was found to be 1.03 ± 0.13; in the assay with IL-6-GFP PC-9, 1.02 ± 0.11.

For `S=c1nc[nH]c2nc[nH]c12` [Mercaptopurine (6-MP)], the values for the cell viability in the assay on IL-6-GFP PC-9GR and with IL-6-GFP PC-9 were 1.13 ± 0.24 and 1.33 ± 0.29, respectively.

`CC(C(=O)O)c1ccc2c(c1)Cc1cccnc1O2` (stereo unspecified) [Pranoprofen]: the cell viability with IL-6-GFP PC-9GR is 1.12 ± 0.019; with IL-6-GFP PC-9, 1.25 ± 0.055.

For `COC(=O)c1cc(OC)c2c(c1-c1c(C(=O)OC)cc(OC)c3c1OCO3)OCO2` [Bifendate], the cell viability with IL-6-GFP PC-9GR amounted to 1.19 ± 0.22; in the assay with IL-6-GFP PC-9, 1.25 ± 0.027.
